Data published in PubChem BioAssay AID430 (Sanford-Burnham Center for Chemical Genomics, 2006).
Among all 63,000 compounds or so, about 1,100 (1.7%) were called active. Only a selection was taken, and actives are over-represented in it overall. Measured potencies and affinities stand elsewhere. A number with no mark means an inactive call. No stated cut-off is given here; in the data, active means cytotoxicity above about 50%; inactive means the rest.

assay: cytotoxicity in HPDE-C7 cells, cell-based, fluorescence, HTS (AID 430); conditions: HPDE-C7 pancreatic duct cells viability, at 10 µM, hits give high values;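 further: cells exposed to compound for 48 hours before viability readout; 0% = vehicle and 100% = reference cytotoxic drug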

SMILES	cytotoxicity
Cn1c(=O)c2cc(S(=O)(=O)NCCC(=O)N3CC=C(c4ccccc4)CC3)ccc2n(C)c1=O	-11.2%
COc1cccc(CNC(=O)Cn2c(=O)oc3ccccc32)c1OC	-4.3%
Nc1nc(NC(=O)c2cccnc2)nn1-c1ccccc1	3.1%
O=C(c1ccc2ccccc2c1)N1CCN(c2ccc(O)cc2)CC1	50.3% (active)
O=C(CN(Cc1ccco1)C(=O)CNS(=O)(=O)c1ccc(F)cc1)NCc1ccc(F)cc1	-4%
CCOC(=O)N1CCN(CC(=O)Nc2cc(OCC)ccc2OCC)CC1	-9.8%
Cc1nn(C(C)(C)C)c(OC(=O)c2ccc3c(c2)OCO3)c1S(=O)(=O)c1ccccc1	60.9% (active)
OCCNc1nc(Nc2ccccc2)nc(Nc2ccccc2)n1	2.2%
CCOC(=O)c1ccccc1NC(=O)c1cccs1	-6%
CC(C)c1ccc2c(c1)C(=O)NC(C)(C)C2	1.8%
CCCCCC(=O)N1CCN(c2ccc(C(C)=O)cc2F)CC1	-3.3%
CCOC(=O)c1sc(NC(=O)CSc2n[nH]c(-c3ccccc3)n2)c(C#N)c1C	4.4%
COC(=O)C1=C(C)NC(=O)CC1c1ccc(C(=O)OC)cc1 (stereo unspecified)	5.9%
Cc1ccc2[nH]c3c(c2c1)CN(C(=O)CN1CCCc2ccccc21)CC3	55.8% (active)
CN(C)C=Nc1ncc2c([nH]c3ccccc32)c1C#N	15.4%
CCCCOC(=O)CSc1nc(N)c(C#N)c(-c2ccc(OC)cc2)c1C#N	-16%
COc1ccc(-c2nnc3sc(-c4cccs4)nn23)cc1OC	20.2%
Cc1ccccc1CSc1ncc(C#N)c(N)n1	-10.1%
COCCNC(=O)NC(=O)COC(=O)C12CC3CC(CC(NC(C)=O)(C3)C1)C2	-1.4%
CCSC1=C(C#N)C(c2ccc(C)s2)CC(=O)N1 (stereo unspecified)	-7.1%
O=C(c1ccc2c(=O)n(-c3ccccc3)c(=O)[nH]c2c1)N1CCCCC1	-2.4%
C=CCc1cccc(/C=N/c2ncn[nH]2)c1O	4.1%

SMILES	cytotoxicity
CS(=O)(=O)Nc1cccc2cccnc12	6.6%
N#Cc1c(SCc2ccccc2)nc(N2CCOCC2)c2c1CCCC2	8.3%
O=C(CN1CCN(c2ccccn2)CC1)N1c2ccccc2Sc2ccc(C(F)(F)F)cc21	22.1%
c1ccc(CN2CCN(c3ncnc4c3[nH]c3ccccc34)CC2)cc1	15.2%
CCc1ccc(C2CC(=O)N3CN(c4ccccc4)CSC3=C2C#N)cc1 (stereo unspecified)	-1.3%
COc1cnn(-c2ccccc2)c(=O)c1N(C)C	-1.2%
O=C(c1ccco1)N1CCN(S(=O)(=O)c2cccs2)CC1	-11.8%
Cn1c(SC2=CS(=O)(=O)c3ccccc32)nc2ccccc21	49.6%
COc1ccc(C(=O)c2ccc(OC)c(N)c2)cc1N	78.9% (active)
CN(C)c1ccc(CN2CCCC(O)C2)cc1 (stereo unspecified)	0.6%
COc1cc(C2Nc3cccc4cccc(c34)N2)cc(OC)c1OC(C)=O	72.1% (active)
COc1ccc(N(CC(=O)Nc2cc(Cl)ccc2OC)S(=O)(=O)c2c(C)noc2C)cc1	73.4% (active)
O=C(Nc1ccc(OC(=O)c2ccco2)cc1)c1ccco1	-10.9%
CCOC(=O)c1c(C)n(C)c2cc(Br)c(C(=O)OC)cc12	9.9%
COc1ccc(NC2=CC(=O)CC(C)(C)C2)cc1OC	-19.2%
CCOc1ccc2noc3c2c1C(=O)c1ccccc1-3	29.3%
CC(=O)N1CCN(C2c3cccc4cccc(c34)C2NS(=O)(=O)c2ccccc2)CC1 (stereo unspecified)	-18.7%
CN1/C(=C/C(=O)c2nc(S(C)(=O)=O)ncc2Cl)C(C)(C)c2ccccc21	110% (active)
N=c1cc(C2(O)CCCCC2)n2c(nc3ccccc32)s1	51.1% (active)
COc1ccc(C2=NOC(C(=O)NCC(C)C)C2)cc1 (stereo unspecified)	-14.9%
COc1ccc(C(=O)N2CCN(C(=O)c3cc(OC)c(OC)c(OC)c3)CC2)cc1	5.9%
Cc1ccc(/C(O)=C2\C(=O)C(=O)N(c3cc(C)on3)C2c2cccc(Cl)c2)cc1 (stereo unspecified)	51.8% (active)

SMILES	cytotoxicity
Cc1ccc(C(=O)Nc2ncc(Cc3ccc(F)cc3)s2)o1	57.5% (active)
CCOC(=O)CSc1nnc([C@@H](NC(=O)OC(C)(C)C)C(C)C)o1	8.2%
COc1ccc(-c2nsc3c(N4CCCC4)ncnc23)cc1	7.9%
COC(=O)Cc1ccc(NC(=O)c2ccc(Br)o2)cc1	-2.2%
COc1cccc(CC(NC(C)=O)C(=O)NC2CCN(c3nc(C)cc(C)c3C#N)CC2)c1 (stereo unspecified)	8.9%
CCc1nc(N2CCCC2)c(C#N)c2c1CCCC2	-1.4%
COc1ccccc1NC(=O)C1=C(C)NC(SCC(=O)c2ccccc2)=C(C#N)C1c1ccco1 (stereo unspecified)	33.9%
COc1cc([C@@H]2c3cc4c(cc3[C@H](O)[C@H]3COC(=O)[C@H]23)OCO4)cc(OC)c1OC	67.2% (active)
COc1ccc(OC)c(Nc2nc(-c3cccs3)cs2)c1	44%
CCCS(=O)(=O)N1CCC(C(=O)NCc2ccccc2Cl)CC1	-9.6%
Clc1c(CSc2nc3ccccc3o2)nc2sccn12	13.8%
CC1(C)Cc2c(c(N3CCOCC3)nc3snc(Br)c23)CO1	5.4%
Cn1ccnc1Sc1nnnn1-c1ccccc1	-14.7%
Cc1cc(C(=O)NCC2CCCO2)n(-c2ccccc2)n1 (stereo unspecified)	0.2%
Cc1ccc(NC(=O)c2ccco2)cc1C	-2.6%
CCN(CC)CCOc1nc(C)nc2c1oc1ccccc12	-0.5%
CSc1ccc(NC(=O)CC(C)=O)cc1	-11.5%
CCC(=O)Nc1cc(-c2nn(C)c(=O)c3ccccc23)ccc1N1CCCCC1	5.4%
Cc1ccc(-c2cc(-c3ccccc3)c(C#N)c(N)n2)o1	29.8%
CCOC(=O)c1sc(NC(=O)c2ccco2)nc1C	-1.4%
Oc1ccc2ccccc2c1C=NC12CN3CCN(CN(C3)C1)C2	0.3%
O=C(Nc1nccs1)c1ccc(Br)o1	-3.3%
